Data from the supplement of paper PMC10849652.
The full data set covers some 7,900 targets. This sample favours those with a hit. About 0.6% of all pairs of compound and target were hits.

Experiments:
Assay in all cases: log2 fold change, soluble protein after heating vs DMSO (PISA); higher = thermal stabilisation; K562 cells, 10 uM, 30 min; active = over 0.2 and 3.5 SD of the protein, either way, in both replicates (recomputed)
erlotinib = compound: C#Cc1cccc(Nc2ncnc3cc(OCCOC)c(OCCOC)cc23)c1 [erlotinib]
In short: (§1)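 For each measurement, 10 μM compound was applied for 30 min to K562 cells at 2×10^6 cells/mL. Aliquots were heated for 3 min across 48°C-58°C, pooled, and extracted in PBS with 0.5% NP-40 at 4°C; the supernatant after 21,000xg for 90 min was soluble protein. This was quantified by TMTpro 16plex LC-MS/MS with channel sums equalised, and thermal stability was reported relative to control samples from duplicates, on a log2 fold-change scale.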

[1] = compound: C/C(=N\NC(=O)C1=CC(=CC=C1)S(=O)(=O)N2CCOCC2)/C3=C(C=CC(=C3)Cl)O
In short: as §1

[2] = compound: C1=CC(=C(C=C1Cl)C2=NC3=NC=CN=C3C(=N2)NC4=CC=NC=C4)F
In short: as §1

[3] = compound: C1=CC(=CC=C1C2=NC3=C(N2)C=C(C=C3)C(=O)N)OC4=CC=C(C=C4)Cl
In short: as §1

[4] = compound: C1=CC2=C(C=CC(=C2)/C=C\3/C(=O)NC(=NCC4=CC=CS4)S3)N=C1
In short: as §1

[5] = compound: C1=CC2=NC=CN=C2C=C1/C=C/3\C(=O)NC(=O)S3
In short: as §1

[6] = compound: C1=CC=C(C=C1)C2=NC(=C(N2)C3=CC=NC=C3)C4=CC(=C(C=C4)Cl)O
In short: as §1

[7] = compound: C1=CC=C2C(=C1)C3=NNC4=CC=CC(=C43)C2=O
In short: as §1

[8] = compound: C1CCN(C1)C(=O)NC2=CC=CC(=C2)NC3=NC=C(C(=N3)NCCC4=CN=CN4)Br
In short: as §1

[9] = compound: C1CN(CCC1(CC2=CC=C(C=C2)Cl)N)C3=NC=NC4=C3C=CN4
In short: as §1

Measured: log2 fold change

GLUD2 (UniProt P49448)
inactive: erlotinib 0.009 | [1] -0.028 | [2] 0.028 | [3] 0.036 | [4] 0.003 | [5] -0.011 | [6] 0.03 | [7] 0.027 | [8] -0.005 | [9] -0.009

GLB1 (UniProt P16278)
inactive: erlotinib -0.082 | [1] 0.038 | [2] 0 | [3] -0.006 | [4] 0.018 | [5] -0.028 | [6] 0.013 | [7] -0.011 | [8] 0.017 | [9] -0.009

GGT7 (UniProt Q9UJ14)
inactive: erlotinib 0.012 | [1] -0.006 | [2] 0.084 | [3] -0.027 | [4] -0.001 | [5] -0.004 | [6] -0.018 | [7] -0.01 | [8] -0.035 | [9] 0.062

HLTF (UniProt Q14527)
inactive: erlotinib -0.005 | [1] 0.018 | [2] 0.068 | [3] 0.039 | [4] 0.034 | [5] -0.067 | [6] -0.009 | [7] 0.044 | [8] -0.016 | [9] -0.011

HBQ1 (UniProt P09105)
inactive: erlotinib -0.007 | [1] -0.021 | [3] 0.03 | [4] 0.059 | [5] 0.011 | [6] 0.051 | [7] -0.021 | [8] -0.093 | [9] 0.026
active: [2] 0.33

GGA2 (UniProt Q9UJY4)
inactive: erlotinib 0.036 | [1] -0.041 | [2] -0.151 | [3] 0.003 | [4] 0.063 | [5] 0.033 | [6] -0.053 | [7] -0.013 | [8] 0.025 | [9] -0.016

GTF2B (UniProt Q00403)
inactive: erlotinib 0.069 | [1] 0.136 | [2] 0.048 | [3] -0.035 | [4] 0.149 | [5] 0.027 | [6] -0.033 | [7] 0.01 | [8] -0.065 | [9] -0.046

GSR (UniProt P00390)
Sequence of UniProt P00390 (P00390 whole entry, looked up): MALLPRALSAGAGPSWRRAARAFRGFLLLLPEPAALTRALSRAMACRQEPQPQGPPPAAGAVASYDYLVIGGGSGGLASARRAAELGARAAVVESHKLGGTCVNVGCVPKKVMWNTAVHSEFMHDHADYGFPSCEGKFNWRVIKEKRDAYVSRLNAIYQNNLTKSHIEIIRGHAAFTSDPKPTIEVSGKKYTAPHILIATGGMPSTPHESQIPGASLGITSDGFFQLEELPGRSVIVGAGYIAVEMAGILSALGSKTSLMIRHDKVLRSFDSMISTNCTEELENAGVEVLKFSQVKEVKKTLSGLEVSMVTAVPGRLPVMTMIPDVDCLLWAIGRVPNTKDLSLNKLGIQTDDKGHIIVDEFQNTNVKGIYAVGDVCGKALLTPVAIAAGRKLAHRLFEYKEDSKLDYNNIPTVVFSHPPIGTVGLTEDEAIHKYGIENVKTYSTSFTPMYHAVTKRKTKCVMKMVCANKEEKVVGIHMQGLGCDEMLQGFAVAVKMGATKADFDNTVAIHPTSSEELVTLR
inactive: erlotinib -0.099 | [1] 0.021 | [2] 0.071 | [3] 0.067 | [4] 0.023 | [5] 0.007 | [6] -0.026 | [7] -0.017 | [8] 0.011 | [9] 0.054

HDAC2 (UniProt Q92769)
inactive: [1] 0.013 | [2] -0.02 | [3] -0.012 | [4] 0.006 | [5] 0.002 | [6] -0.011 | [7] -0.011 | [8] -0.025 | [9] 0.023
active: erlotinib 0.757

HADHA (UniProt P40939)
Sequence of UniProt P40939 (P40939 whole entry, looked up): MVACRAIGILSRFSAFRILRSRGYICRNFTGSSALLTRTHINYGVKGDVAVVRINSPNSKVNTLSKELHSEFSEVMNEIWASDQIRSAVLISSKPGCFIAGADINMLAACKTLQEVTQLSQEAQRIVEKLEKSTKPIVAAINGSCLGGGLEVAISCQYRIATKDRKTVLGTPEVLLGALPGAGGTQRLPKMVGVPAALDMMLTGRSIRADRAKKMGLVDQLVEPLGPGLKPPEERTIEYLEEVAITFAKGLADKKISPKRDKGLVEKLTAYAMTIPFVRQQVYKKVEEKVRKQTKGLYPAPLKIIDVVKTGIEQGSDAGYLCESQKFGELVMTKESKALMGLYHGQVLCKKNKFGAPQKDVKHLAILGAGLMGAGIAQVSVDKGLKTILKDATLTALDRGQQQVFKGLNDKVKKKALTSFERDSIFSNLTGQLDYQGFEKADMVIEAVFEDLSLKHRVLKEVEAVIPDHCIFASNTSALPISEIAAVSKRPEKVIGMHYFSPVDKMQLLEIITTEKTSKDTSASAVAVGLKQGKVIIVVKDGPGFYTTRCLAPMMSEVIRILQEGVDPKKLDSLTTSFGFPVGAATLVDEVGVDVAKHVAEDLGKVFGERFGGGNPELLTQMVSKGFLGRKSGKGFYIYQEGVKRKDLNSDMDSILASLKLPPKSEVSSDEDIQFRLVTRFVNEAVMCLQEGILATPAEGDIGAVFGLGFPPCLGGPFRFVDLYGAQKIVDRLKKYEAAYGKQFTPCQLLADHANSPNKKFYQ
inactive: erlotinib -0.085 | [1] 0.122 | [2] 0.044 | [3] -0.18 | [4] 0.042 | [5] 0.02 | [6] 0.07 | [7] 0.271 | [8] -0.214 | [9] 0.171

GPAT4 (UniProt Q86UL3)
inactive: erlotinib -0.017 | [1] -0.002 | [2] 0.06 | [3] -0.021 | [4] -0.016 | [5] -0.016 | [6] -0.01 | [7] 0.032 | [8] -0.087 | [9] 0.07

FUCA2 (UniProt Q9BTY2)
inactive: erlotinib -0.001 | [1] -0.03 | [2] -0.026 | [3] 0.013 | [4] 0.015 | [5] 0.038 | [6] 0.033 | [7] 0.029 | [8] 0.056 | [9] 0.017

GMEB2 (UniProt Q9UKD1)
inactive: erlotinib 0.003 | [1] 0.039 | [2] 0.168 | [3] 0.004 | [4] -0.009 | [5] 0.047 | [6] -0.022 | [7] -0.117 | [8] -0.105 | [9] 0.024

HMGN2 (UniProt P05204)
inactive: erlotinib -0.02 | [1] -0.01 | [2] -0.255 | [3] 0.034 | [4] -0.125 | [5] -0.039 | [6] -0.052 | [7] 0.059 | [8] 0.011 | [9] 0.019

HIST2H3A (UniProt Q71DI3)
inactive: erlotinib 0.113 | [1] -0.114 | [2] -0.305 | [3] -0.028 | [4] 0.011 | [5] 0.221 | [6] 0.047 | [7] -0.004 | [8] 0.287 | [9] -0.378

GALNT2 (UniProt Q10471)
Sequence of UniProt Q10471 (Q10471 whole entry, looked up): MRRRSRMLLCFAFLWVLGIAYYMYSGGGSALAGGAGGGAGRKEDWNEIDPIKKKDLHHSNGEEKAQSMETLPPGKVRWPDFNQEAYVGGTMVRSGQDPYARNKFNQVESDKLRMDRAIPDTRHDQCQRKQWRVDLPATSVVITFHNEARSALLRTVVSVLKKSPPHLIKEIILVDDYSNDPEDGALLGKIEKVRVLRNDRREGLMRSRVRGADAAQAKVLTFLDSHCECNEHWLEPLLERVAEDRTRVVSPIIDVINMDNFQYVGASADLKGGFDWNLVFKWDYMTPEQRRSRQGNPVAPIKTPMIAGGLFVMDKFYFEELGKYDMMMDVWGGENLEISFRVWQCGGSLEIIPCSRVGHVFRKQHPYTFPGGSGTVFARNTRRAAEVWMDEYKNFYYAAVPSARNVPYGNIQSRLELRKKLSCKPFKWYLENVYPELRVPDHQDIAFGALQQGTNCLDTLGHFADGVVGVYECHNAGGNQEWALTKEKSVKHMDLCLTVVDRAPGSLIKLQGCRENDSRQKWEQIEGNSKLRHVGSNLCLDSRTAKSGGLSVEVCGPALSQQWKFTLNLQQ
inactive: erlotinib -0.052 | [1] 0.043 | [2] 0.021 | [3] 0 | [4] 0.009 | [5] 0.022 | [6] 0.028 | [7] 0.046 | [8] 0.009 | [9] 0.042

GALNT11 (UniProt Q8NCW6)
inactive: erlotinib 0.088 | [1] -0.019 | [2] 0.033 | [3] -0.009 | [4] 0.122 | [5] 0.118 | [6] -0.034 | [7] 0.043 | [8] -0.025 | [9] 0.014

GLIPR2 (UniProt Q9H4G4)
inactive: erlotinib 0.039 | [1] 0.054 | [2] -0.035 | [3] 0.15 | [4] 0.023 | [5] -0.019 | [6] -0.062 | [7] -0.028 | [8] 0.045 | [9] -0.058

FERMT3 (UniProt Q86UX7)
inactive: erlotinib 0.019 | [1] 0.076 | [2] 0.091 | [3] -0.003 | [4] 0.028 | [5] 0.02 | [6] 0.011 | [7] 0.008 | [8] -0.006 | [9] 0.012

GOLPH3 (UniProt Q9H4A6)
Sequence of UniProt Q9H4A6 (Q9H4A6 whole entry, looked up): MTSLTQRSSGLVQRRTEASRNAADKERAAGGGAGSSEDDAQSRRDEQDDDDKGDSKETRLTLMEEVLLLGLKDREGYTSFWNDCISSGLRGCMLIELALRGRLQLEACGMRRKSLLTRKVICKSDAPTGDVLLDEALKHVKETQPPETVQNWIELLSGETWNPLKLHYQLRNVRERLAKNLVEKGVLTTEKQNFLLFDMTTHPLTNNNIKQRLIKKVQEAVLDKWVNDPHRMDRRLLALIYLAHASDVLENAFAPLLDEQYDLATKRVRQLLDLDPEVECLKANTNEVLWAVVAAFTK
inactive: erlotinib 0.008 | [1] 0.073 | [2] 0.104 | [3] -0.014 | [4] 0.011 | [5] 0.008 | [6] 0.051 | [7] -0.007 | [8] -0.101 | [9] 0.043

HADHB (UniProt P55084)
Sequence of UniProt P55084 (P55084 whole entry, looked up): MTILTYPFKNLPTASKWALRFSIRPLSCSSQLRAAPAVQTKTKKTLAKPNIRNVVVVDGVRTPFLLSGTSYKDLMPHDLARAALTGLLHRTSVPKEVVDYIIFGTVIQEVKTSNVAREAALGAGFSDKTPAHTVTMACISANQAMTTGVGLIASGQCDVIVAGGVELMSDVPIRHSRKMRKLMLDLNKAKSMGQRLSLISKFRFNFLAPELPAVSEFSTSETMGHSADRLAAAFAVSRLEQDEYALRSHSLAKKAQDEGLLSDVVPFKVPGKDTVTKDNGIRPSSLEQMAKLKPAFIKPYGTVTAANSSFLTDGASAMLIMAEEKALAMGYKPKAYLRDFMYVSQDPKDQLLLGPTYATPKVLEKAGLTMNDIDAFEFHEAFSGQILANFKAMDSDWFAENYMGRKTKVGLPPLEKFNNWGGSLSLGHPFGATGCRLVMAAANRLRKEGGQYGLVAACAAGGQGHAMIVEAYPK
inactive: erlotinib -0.057 | [1] 0.112 | [2] 0.035 | [3] -0.184 | [4] 0.063 | [5] 0.024 | [6] 0.04 | [7] 0.259 | [8] -0.206 | [9] 0.158

GSTT1 (UniProt P30711)
Sequence of UniProt P30711 (P30711 whole entry, looked up): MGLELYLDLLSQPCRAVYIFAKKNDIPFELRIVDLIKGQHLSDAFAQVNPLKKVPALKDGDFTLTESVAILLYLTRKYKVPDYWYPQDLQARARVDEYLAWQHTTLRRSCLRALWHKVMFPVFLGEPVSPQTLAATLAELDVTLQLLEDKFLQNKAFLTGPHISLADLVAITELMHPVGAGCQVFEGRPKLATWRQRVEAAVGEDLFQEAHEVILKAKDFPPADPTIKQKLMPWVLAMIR
inactive: erlotinib 0.037 | [1] -0.007 | [2] 0.275 | [3] 0.033 | [4] 0.114 | [5] 0.037 | [6] -0.044 | [7] -0.031 | [8] 0.003 | [9] -0.028

HMG20A (UniProt Q9NP66)
inactive: erlotinib -0.005 | [1] 0.125 | [2] -0.09 | [3] 0.017 | [4] -0.281 | [5] -0.009 | [7] 0.001 | [8] -0.013 | [9] 0.006
active: [6] 0.429

GDI1 (UniProt P31150)
inactive: erlotinib -0.009 | [1] 0.025 | [2] 0.03 | [3] 0.014 | [4] 0.007 | [5] 0.007 | [6] -0.021 | [7] -0.001 | [8] 0.015 | [9] 0.008

GNL3 (UniProt Q9BVP2)
inactive: [2] 0.165 | [4] 0.149 | [5] -0.054 | [7] 0.053 | [8] -0.048 | [9] 0.142
active: [1] -0.562

GTF3A (UniProt Q92664)
inactive: erlotinib -0.048 | [1] -0.117 | [2] 0.095 | [3] 0.116 | [4] 0.157 | [5] 0.004 | [7] -0.115 | [8] -0.019 | [9] 0.174

FMR1 (UniProt Q06787)
inactive: erlotinib -0.301 | [3] 0.154 | [6] -0.121

FUNDC1 (UniProt Q8IVP5)
active: [5] 0.597

GREB1 (UniProt Q4ZG55)
Sequence of UniProt Q4ZG55 (Q4ZG55 whole entry, looked up): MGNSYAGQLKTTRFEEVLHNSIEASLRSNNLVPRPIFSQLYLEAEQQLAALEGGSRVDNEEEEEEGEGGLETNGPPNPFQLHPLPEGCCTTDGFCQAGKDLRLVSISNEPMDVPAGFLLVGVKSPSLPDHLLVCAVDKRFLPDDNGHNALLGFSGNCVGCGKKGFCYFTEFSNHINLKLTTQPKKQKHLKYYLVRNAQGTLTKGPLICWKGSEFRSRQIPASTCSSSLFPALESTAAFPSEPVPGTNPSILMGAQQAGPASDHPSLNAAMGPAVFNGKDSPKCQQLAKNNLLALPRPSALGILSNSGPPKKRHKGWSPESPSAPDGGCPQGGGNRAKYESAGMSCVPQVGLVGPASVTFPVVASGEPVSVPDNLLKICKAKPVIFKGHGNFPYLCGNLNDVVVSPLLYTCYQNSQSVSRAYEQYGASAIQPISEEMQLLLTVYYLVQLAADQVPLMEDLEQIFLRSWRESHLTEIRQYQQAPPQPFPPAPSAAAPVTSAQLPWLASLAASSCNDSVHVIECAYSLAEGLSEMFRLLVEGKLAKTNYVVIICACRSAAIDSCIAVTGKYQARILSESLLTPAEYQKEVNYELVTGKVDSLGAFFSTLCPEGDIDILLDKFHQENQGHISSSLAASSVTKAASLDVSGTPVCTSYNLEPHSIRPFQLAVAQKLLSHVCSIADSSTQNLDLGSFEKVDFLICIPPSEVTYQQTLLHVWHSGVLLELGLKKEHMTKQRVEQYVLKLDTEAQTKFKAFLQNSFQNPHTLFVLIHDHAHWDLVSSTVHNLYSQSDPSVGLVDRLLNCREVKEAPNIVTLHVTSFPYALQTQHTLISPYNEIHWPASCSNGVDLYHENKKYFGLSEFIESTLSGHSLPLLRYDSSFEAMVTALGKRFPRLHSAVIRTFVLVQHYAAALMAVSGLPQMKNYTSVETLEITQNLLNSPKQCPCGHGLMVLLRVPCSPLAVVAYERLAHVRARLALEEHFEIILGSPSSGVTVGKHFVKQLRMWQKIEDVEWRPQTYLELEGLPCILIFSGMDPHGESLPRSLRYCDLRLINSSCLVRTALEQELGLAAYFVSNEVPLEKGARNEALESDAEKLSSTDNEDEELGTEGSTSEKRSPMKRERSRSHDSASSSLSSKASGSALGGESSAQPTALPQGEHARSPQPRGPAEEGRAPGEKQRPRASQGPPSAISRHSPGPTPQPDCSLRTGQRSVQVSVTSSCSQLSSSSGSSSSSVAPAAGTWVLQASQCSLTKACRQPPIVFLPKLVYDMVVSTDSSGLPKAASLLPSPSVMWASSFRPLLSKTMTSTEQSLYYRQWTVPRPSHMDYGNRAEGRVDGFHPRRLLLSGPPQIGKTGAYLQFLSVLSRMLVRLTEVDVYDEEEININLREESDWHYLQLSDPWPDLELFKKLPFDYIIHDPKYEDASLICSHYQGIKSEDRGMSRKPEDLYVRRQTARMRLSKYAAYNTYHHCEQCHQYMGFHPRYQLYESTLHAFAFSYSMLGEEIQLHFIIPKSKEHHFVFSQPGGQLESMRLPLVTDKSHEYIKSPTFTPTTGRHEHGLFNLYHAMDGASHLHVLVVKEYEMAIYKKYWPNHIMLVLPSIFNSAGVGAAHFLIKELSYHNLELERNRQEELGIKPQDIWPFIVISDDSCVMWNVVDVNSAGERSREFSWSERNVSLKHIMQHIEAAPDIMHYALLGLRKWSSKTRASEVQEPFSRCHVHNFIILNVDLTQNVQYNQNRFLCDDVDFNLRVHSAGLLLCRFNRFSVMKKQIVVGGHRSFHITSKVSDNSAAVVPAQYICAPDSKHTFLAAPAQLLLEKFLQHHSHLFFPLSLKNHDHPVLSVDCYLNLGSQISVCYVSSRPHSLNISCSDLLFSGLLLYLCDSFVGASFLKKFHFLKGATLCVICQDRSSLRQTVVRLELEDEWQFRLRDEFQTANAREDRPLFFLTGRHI
active: [1] -0.751
inactive: erlotinib 0.218 | [2] 0 | [3] -0.132 | [4] 0.092 | [7] -0.044 | [8] -0.06 | [9] 0.291

GINS2 (UniProt Q9Y248)
Sequence of UniProt Q9Y248 (Q9Y248 whole entry, looked up): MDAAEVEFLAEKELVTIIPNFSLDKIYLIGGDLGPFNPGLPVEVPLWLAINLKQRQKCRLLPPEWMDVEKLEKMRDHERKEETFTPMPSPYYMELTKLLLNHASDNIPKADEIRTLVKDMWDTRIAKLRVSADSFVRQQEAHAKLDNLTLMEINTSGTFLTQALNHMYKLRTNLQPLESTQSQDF
inactive: erlotinib 0.076 | [2] 0.083 | [3] -0.045 | [5] -0.008 | [6] 0.203 | [8] -0.089 | [9] -0.034

HEATR3 (UniProt Q7Z4Q2)
inactive: erlotinib -0.002 | [2] -0.013 | [3] 0.013 | [5] -0.044 | [6] 0.062 | [8] -0.113 | [9] 0.032

GOLGA6B (UniProt A6NDN3)
inactive: erlotinib -0.069 | [2] -0.054 | [3] 0.116 | [5] 0.036

FAT1 (UniProt Q14517)
inactive: erlotinib -0.06 | [2] -0.062 | [3] 0.161 | [5] -0.08 | [6] 0.045 | [8] -0.123 | [9] 0.066
